How the values were obtained:
Assay in all cases: log2 ratio of Biotin-Ahx-Ub-VS probe labelling (fragment/DMSO); higher = less target engagement (more negative = stronger competition), active = hit call of the paper (q ≤ 0.05, log2 ratio ≤ -1)
Details in all cases: compound concentration: 200 uM; treatment time: 3 h
[1] = molecular target: T1, OTUD6B (UniProt Q8N6M0)
T1 sequence (whole entry): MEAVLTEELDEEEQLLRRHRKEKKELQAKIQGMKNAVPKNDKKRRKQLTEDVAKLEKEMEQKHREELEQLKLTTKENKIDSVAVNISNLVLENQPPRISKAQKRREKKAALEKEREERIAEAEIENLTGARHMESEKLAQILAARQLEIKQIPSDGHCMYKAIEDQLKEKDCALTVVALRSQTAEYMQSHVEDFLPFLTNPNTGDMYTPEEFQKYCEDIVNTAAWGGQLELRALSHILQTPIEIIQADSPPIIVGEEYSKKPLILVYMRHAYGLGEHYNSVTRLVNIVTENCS
Outline: (§1)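 Lysate from HEK293T cells, 495 µg per sample in Tris/CHAPS/IGEPAL buffer with protease inhibitors, was treated for 3 h in triplicate with fragment at 200 µM or vehicle. Biotin-Ahx-Ub-VS was next added at 0.5 µM final for 1 h. The labelled DUBs were enriched with NeutrAvidin, digested with LysC and trypsin, and run by diaPASEF LC-MS/MS, with values given as average log2 fragment/vehicle ratios by unpaired t-test on global-median-normalised Spectronaut quantities of proteins with ≥2 unique peptides.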

[2] = molecular target: T2, OTUD7B (UniProt Q6GQQ9)
T2 sequence (whole entry): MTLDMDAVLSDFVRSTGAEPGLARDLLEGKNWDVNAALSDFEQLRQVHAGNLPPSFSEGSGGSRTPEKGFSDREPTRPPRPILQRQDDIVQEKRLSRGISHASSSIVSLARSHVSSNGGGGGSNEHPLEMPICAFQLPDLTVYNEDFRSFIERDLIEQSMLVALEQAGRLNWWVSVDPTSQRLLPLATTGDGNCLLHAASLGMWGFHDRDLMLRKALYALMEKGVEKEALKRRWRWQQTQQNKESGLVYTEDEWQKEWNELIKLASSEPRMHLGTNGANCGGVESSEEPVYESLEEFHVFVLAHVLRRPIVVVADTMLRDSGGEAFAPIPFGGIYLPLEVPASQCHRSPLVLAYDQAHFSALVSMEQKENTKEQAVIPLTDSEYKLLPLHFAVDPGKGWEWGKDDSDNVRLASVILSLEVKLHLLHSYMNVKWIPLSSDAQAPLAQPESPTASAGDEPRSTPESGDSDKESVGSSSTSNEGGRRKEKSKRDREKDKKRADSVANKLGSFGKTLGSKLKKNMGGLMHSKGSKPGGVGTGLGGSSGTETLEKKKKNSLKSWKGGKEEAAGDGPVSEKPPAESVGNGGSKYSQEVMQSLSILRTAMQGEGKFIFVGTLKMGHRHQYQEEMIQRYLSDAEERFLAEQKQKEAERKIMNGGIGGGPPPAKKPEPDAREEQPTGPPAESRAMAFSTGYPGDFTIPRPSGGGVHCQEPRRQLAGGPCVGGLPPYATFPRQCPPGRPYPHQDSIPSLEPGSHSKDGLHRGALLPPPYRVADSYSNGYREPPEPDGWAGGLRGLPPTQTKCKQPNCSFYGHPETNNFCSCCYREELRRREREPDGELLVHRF
Outline: as §1

[3] = molecular target: PRPF8 (UniProt Q6P2Q9)
Outline: as §1

[4] = molecular target: T3, PSMD7 (UniProt P51665)
T3 sequence (whole entry): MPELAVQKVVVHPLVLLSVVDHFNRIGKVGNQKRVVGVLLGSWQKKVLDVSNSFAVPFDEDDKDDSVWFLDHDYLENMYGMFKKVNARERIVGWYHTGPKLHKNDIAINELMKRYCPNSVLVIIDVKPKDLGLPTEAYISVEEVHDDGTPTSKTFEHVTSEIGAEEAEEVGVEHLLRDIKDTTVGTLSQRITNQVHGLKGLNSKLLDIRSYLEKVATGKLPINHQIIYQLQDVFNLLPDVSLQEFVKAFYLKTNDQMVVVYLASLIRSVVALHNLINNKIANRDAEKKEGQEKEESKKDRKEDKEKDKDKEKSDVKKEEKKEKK
Outline: as §1

[5] = molecular target: UCHL1 (UniProt P09936)
Outline: as §1

[6] = molecular target: T4, UCHL3 (UniProt P15374)
T4 sequence (whole entry): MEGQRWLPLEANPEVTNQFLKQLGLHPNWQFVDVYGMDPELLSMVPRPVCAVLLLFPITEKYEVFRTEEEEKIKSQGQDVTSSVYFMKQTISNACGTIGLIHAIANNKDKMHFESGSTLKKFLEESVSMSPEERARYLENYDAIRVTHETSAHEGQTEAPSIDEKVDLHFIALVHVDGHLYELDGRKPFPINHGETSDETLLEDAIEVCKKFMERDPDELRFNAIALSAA
Outline: as §1

[7] = molecular target: T5, UCHL5 (UniProt Q9Y5K5)
T5 sequence (whole entry): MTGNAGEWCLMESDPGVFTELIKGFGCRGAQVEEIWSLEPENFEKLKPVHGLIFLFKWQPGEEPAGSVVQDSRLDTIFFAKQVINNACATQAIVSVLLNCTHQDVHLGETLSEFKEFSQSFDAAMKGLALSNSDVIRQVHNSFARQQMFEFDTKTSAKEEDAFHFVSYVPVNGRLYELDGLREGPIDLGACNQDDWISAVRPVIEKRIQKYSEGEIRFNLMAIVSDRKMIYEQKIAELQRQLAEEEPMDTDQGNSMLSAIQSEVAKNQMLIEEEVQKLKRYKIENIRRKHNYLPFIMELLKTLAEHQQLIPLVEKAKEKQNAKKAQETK
Outline: as §1

[8] = molecular target: USP10 (UniProt Q14694)
Outline: as §1

[9] = molecular target: T6, USP15 (UniProt Q9Y4E8)
T6 sequence (whole entry): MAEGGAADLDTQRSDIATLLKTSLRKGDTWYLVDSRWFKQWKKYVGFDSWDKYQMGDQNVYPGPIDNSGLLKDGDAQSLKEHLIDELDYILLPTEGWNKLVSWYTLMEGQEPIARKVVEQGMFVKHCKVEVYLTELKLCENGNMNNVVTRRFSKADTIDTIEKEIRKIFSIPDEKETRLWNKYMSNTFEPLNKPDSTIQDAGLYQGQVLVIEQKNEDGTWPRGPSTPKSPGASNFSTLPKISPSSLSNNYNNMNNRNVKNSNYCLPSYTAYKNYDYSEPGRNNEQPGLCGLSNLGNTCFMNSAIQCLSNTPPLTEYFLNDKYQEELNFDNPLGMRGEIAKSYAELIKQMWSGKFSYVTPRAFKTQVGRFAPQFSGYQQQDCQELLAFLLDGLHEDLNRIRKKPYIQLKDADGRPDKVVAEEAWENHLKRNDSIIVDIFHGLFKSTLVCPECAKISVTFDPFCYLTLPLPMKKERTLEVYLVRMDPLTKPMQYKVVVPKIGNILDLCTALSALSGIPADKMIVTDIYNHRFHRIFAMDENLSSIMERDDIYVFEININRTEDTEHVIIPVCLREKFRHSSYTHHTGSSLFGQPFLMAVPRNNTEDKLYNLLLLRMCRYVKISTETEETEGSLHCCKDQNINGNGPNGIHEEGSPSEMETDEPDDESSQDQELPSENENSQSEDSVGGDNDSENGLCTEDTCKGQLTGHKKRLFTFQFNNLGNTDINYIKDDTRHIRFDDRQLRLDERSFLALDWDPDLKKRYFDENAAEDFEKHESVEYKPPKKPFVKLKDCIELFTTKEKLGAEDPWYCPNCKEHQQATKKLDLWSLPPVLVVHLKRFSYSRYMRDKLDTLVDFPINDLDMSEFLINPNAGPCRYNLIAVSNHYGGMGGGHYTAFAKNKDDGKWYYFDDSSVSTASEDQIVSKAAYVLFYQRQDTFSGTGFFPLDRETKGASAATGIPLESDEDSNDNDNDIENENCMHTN
Outline: as §1

[10] = molecular target: USP16 (UniProt Q9Y5T5)
Outline: as §1

Measured: log2 ratio of Biotin-Ahx-Ub-VS probe labelling

Sequence of USP16 (Q9Y5T5 whole entry, looked up): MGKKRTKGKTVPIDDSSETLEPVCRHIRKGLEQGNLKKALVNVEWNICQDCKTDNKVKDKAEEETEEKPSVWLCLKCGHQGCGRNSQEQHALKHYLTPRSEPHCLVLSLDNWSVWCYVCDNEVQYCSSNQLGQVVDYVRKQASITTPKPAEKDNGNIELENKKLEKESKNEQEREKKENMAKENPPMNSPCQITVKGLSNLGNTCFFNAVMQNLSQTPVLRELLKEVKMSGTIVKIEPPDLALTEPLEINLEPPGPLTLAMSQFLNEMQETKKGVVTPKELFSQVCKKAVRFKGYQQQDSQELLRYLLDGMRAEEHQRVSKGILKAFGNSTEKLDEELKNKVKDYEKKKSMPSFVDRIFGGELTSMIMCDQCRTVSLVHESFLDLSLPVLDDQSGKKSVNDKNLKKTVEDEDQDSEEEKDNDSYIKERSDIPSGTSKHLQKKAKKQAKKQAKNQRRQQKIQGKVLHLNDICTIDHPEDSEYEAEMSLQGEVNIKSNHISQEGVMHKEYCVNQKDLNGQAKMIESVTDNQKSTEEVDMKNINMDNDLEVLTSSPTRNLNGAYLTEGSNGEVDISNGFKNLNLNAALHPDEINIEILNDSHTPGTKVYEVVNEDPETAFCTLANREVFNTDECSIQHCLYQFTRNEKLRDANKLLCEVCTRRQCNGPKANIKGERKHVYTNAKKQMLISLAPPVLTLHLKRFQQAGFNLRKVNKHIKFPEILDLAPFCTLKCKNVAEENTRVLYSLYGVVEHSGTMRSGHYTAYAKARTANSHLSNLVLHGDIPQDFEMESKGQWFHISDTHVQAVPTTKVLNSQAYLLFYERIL
Sequence of USP10 (Q14694 whole entry): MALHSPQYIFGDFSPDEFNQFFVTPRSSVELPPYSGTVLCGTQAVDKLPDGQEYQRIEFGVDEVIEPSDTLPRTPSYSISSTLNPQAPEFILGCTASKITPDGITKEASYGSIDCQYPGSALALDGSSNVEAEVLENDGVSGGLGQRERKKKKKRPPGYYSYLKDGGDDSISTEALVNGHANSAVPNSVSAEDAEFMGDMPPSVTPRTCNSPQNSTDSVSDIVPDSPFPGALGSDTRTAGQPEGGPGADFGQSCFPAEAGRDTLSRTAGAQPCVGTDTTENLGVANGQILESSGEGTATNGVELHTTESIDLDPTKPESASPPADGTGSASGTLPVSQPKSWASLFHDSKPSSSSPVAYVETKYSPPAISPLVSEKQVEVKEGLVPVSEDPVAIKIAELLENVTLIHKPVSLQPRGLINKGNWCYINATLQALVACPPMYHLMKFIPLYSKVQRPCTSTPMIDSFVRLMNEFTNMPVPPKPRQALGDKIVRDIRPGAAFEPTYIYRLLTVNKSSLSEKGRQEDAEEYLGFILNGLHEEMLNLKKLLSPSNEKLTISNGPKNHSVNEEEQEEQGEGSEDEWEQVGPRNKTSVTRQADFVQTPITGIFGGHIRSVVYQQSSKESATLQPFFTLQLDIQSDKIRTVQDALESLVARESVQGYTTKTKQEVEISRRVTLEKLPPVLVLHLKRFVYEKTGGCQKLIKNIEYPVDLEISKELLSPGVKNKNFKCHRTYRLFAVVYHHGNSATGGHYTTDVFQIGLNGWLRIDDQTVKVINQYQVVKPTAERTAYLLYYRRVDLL
Sequence of UCHL1 (P09936 whole entry, looked up): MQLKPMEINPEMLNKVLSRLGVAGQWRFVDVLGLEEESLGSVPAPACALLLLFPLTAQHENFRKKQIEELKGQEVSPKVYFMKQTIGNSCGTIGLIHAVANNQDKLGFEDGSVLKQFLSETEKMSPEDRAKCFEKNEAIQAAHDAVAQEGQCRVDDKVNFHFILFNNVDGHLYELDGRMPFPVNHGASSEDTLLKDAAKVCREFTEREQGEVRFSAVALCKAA

NC(=O)C(Cc1ccccc1)NC(=O)CCl (stereo not given)
active: [5] -1.73
inactive: [1] -0.129 | [2] -0.38 | [3] -0.0593 | [4] -0.0419 | [6] 0.313 | [7] -0.295 | [8] -0.0595 | [9] -0.0229 | [10] 0.0723

Source: the supplement of paper PMC11732987, “Enantioselective OTUD7B fragment discovery through chemoproteomics screening and high-throughput optimisation” (Communications Chemistry, 2025)
